SMILES strings stand for the structures. Among all 340,000 compounds or so, about 240 (0.071%) were called active. This is one part of a sample in which actives are shown more often than they occur.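 Rule for the calls: active = activation above the mean of all tested compounds plus 3 SD, set per screening campaign (cut at about 17% in these data); inactive = the rest.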

The target in this test is Insulin-degrading enzyme (Homo sapiens) (UniProt P14735). Kind of test: human IDE activators in live cells, primary screen, fluorescence polarization, HEK cells, FAbeta-B substrate (AID 493087). The conditions noted are these: FAbeta-B cleavage, at 5.96 µM, active compounds read high, 0% vehicle, 100% cell-free pure enzyme wells.
Sequence of Insulin-degrading enzyme (Homo sapiens) (P14735 whole entry, looked up): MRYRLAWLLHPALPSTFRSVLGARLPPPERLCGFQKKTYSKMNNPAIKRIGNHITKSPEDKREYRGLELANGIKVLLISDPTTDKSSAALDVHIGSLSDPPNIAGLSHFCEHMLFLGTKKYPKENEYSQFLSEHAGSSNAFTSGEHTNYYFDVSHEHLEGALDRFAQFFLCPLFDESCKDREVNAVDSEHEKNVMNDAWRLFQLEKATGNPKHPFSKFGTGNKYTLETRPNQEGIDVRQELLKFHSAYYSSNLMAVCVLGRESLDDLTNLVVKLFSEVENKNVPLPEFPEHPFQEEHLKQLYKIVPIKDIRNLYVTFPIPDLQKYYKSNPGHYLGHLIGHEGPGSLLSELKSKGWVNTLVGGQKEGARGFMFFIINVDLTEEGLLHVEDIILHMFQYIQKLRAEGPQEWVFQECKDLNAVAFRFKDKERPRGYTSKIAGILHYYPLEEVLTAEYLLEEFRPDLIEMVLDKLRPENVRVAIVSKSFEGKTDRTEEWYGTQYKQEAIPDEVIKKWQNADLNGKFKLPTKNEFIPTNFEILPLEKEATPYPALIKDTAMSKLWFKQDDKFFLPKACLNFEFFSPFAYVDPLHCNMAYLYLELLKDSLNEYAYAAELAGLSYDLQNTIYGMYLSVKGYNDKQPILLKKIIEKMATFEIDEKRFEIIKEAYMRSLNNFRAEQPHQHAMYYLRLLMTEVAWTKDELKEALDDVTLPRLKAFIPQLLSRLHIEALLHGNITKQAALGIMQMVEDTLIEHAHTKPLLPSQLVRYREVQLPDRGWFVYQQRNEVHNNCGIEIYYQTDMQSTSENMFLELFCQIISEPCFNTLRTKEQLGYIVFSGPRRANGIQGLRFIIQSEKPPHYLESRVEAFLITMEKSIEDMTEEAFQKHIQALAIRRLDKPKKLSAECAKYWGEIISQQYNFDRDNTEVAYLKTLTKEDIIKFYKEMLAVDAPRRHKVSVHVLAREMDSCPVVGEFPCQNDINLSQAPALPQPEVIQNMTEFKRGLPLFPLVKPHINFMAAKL
With `COc1ccc(-c2c(-c3cc(OC)cc(OC)c3)n(C)c3ccc(-c4ccn[nH]4)cc23)cc1`, the activation is 1.2% (inactive).
Consider `Cc1ccc(S(=O)(=O)N(C)CC(=O)NCC(c2ccc(F)cc2)N2CCOCC2)cc1` (stereo not drawn), for which the activation is 1.51% (inactive).
Then `C#CCOCCOCCOCCNc1nc(N2CCOCC2)nc(N2CCN(C(=O)[C@H](Cc3ccc(O)cc3)n3cc(CCO)nn3)CC2)n1`, with -1.07% (inactive); and `CN(CC(=O)NC1CCCCC1)S(=O)(=O)c1cccc2cccnc12`, with 4.22% (inactive); and `COC(=O)c1sc2[nH]c(=S)n(N)c(=O)c2c1C`, with 3.84% (inactive).
Take `O=C(CSc1ncnc2sccc12)NC1CCS(=O)(=O)C1` (stereo not drawn): the activation is 6.28% (inactive).
With `CC1CCN(C(=O)CCNC(=O)c2ccccc2)CC1`, the activation is 4.37% (inactive).
Consider `S=C1Nc2cc(Cl)ccc2Sc2ccccc21`, for which the activation is 0.11% (inactive).
Turning to `CCOCCCNC(=O)c1c[nH]c2cc(C)ccc2c1=O`, the activation was 4.46% (inactive).
On to `Cc1ccc(C(c2nnnn2CS(=O)(=O)c2ccc(C)cc2)N2CCC(C)CC2)cc1` (stereo not drawn), for which the activation was 6.3% (inactive).
Turning to `O=C(N/C(=C\c1ccc(F)cc1)C(=O)N1CCCCCC1)c1ccccc1`, the activation was 5.73% (inactive).
For `Cc1ccc(CC(=O)N(C)CC(=O)N(CC(C)C)c2c(N)n(CC(C)C)c(=O)[nH]c2=O)cc1C`, the activation is -3.16% (inactive).
As for `COCCN(C(=S)Nc1cccc(Cl)c1C)C(C)c1ccco1` (stereo not drawn), the activation is 1.29% (inactive).
`COc1cccc2sc(N(CCCN(C)C)C(=O)C(c3ccccc3)c3ccccc3)nc12`: the activation was 31% (active).
In the case of `NS(=O)(=O)c1ccc(NC(=O)COC(=O)c2c3c(nc4ccccc24)/C(=C\c2ccc4c(c2)OCO4)CCC3)cc1`, the activation was 1.16% (inactive).
Turning to `COc1ccc(C2C(C#N)=C(N)Oc3n[nH]c(C)c32)cc1CN1CCN(c2ccc(F)cc2)CC1` (stereo not drawn), the activation was -3.14% (inactive).
`C#CCOCCOCCOCCNc1nc(N2CCN(C(=O)Cn3cc(CCO)nn3)CC2)nc(N2CCN(C(=O)Cn3cc(CCCN=C(N)N)nn3)CC2)n1`: the activation is -2.84% (inactive).
As to `Cc1cccc2c1cnn2C(=O)CCC(=O)NC1CCCCC1`, the activation is 0.37% (inactive).
As to `O=C(CNC(=O)OCc1ccccc1)Oc1cc2oc(=O)cc(-c3ccccc3)c2cc1Cl`, the activation is 3.87% (inactive).
On to `NC(=O)COC(=O)c1ccc2c(c1)C(=O)N(Cc1ccco1)C2=O`, for which the activation was 1.77% (inactive).
Turning to `Cc1cccc(NC(=O)c2cccc(C(=O)Nc3cccc(C)c3C)n2)c1C`, the activation was -1.85% (inactive).
On to `CC(C)[C@@H](C(=O)OCC(=O)c1ccc2c(c1)NC(=O)CO2)N1C(=O)c2ccccc2C1=O`, for which the activation is 6.47% (inactive).
On to `O=C(CN1CCN(c2cccc(Cl)c2)CC1)Nc1ccc(S(=O)(=O)N2CCOCC2)cc1`, for which the activation was -1.02% (inactive).
Take `Cc1ccccc1OC(=O)Cn1c(C(F)(F)F)nc2ccccc21`: the activation is 3.41% (inactive).
Regarding `NC(=O)c1ccc(NC(=O)COC(=O)c2c3c(nc4ccccc24)/C(=C\c2ccc4c(c2)OCO4)CCC3)cc1`, the activation was 39.3% (active).
Then `COCCNC(=O)COc1ccccc1C`, with 3.83% (inactive); and `CN(C(=O)CSc1nnc(C2CC2)n1C)C1CCCc2ccccc21` (stereo not drawn), with 0.43% (inactive).
As for `COc1ccc(Cn2cc(CN3CCS(=O)(=O)N(Cc4ccc(-c5cccc(Cl)c5)cc4)C(C)C3=O)nn2)cc1` (stereo not drawn), the activation was 1.16% (inactive).
Take `Cc1ccc(S(=O)(=O)N(C)C)cc1NC(=O)CN1c2cccc3cccc(c23)S1(=O)=O`: the activation was -4.07% (inactive).
Then `Cc1ccc(-c2nc(COC(=O)c3c(C)noc3C)cs2)cc1`, with -2.15% (inactive); and `C#CCOCCOCCOCCNc1nc(N2CCN(C(=O)[C@H](CCCN=C(N)N)n3cc(C(N)[C@@H](C)CC)nn3)CC2)nc(N2CCN(C(=O)[C@H](CO)n3cc([C@@H](N)C(C)C)nn3)CC2)n1` (stereo partly drawn), with -0.94% (inactive).
As for `O=C(COC(=O)c1ccncc1)Nc1ccc2c(c1)OCO2`, the activation is 3.58% (inactive).
For the compound `CNC(=O)NC(=O)C(OC(=O)c1cccc(S(=O)(=O)N2CCCCC2)c1)c1ccccc1` (stereo not drawn), the activation is -3.23% (inactive).
On to `Cc1ccc(-c2nn(C(C)(C)C)c3ncnc(N)c23)cc1`, for which the activation was 2.32% (inactive).
For `CN(C)C(=O)c1cc(Br)ccc1Cl`, the activation was 7.04% (inactive).
As to `Cc1c(CN2CCC(CO)(CCOc3ccccc3)CC2)[nH]c2ccc(Cl)cc12`, the activation is 24.6% (active).
For the compound `COc1cc(Cl)cc(C2NC(=O)NC(C)=C2C(=O)NCc2ccccc2)c1O` (stereo not drawn), the activation was -1.41% (inactive).
With `CCSc1nc(=S)n(CC)c(C)c1C(C)=O`, the activation was -2.33% (inactive).
On to `CC(C)(C)C1C/C(=C/c2ccco2)C(=O)/C(=C/c2ccco2)C1` (stereo not drawn), for which the activation was -0.63% (inactive).
For the compound `CCOC(=O)C1CCN(S(=O)(=O)c2ccc3c(c2)N(C)C(=O)CC(=O)N3C)CC1`, the activation was 4.32% (inactive).
For `COc1cc2ccccc2cc1C(=O)N(CCN(C)C)c1nc2c(F)cccc2s1`, the activation was 6.93% (inactive).
Take `CCn1c(=O)cc(SCC(=O)NCc2ccc3c(c2)OCO3)c2ccccc21`: the activation is 2.55% (inactive).
In the case of `CCCCCCCCCCOC(=O)Cn1c(COc2ccc(C)cc2)[n+](C)c2ccccc21`, the activation is 21.7% (active).
Regarding `C#CCOCCOCCOCCNc1nc(N2CCN(C(=O)CCCCCCCCCCNC(=O)[C@H]([C@@H](C)CC)n3cc(CCCCN=C(N)N)nn3)CC2)nc(N2CCN(C(=O)CCCCCCCCCCNC(=O)[C@H](CO)n3cc(CCCSC)nn3)CC2)n1`, the activation is 58% (active).
Take `COc1ccc(S(=O)(=O)c2c[nH]c(=S)[nH]c2=O)cc1Cl`: the activation is -1.33% (inactive).
Turning to `O=C(Nc1nn(Cc2ccccc2F)cc1Br)c1cccs1`, the activation is 2.02% (inactive).
Next, `CN1CCC(=NNC(=O)CN(c2cccc(Cl)c2)S(C)(=O)=O)CC1`: 2.41% (inactive).
Regarding `O=C(CN1C(=O)NC(Cc2ccccc2)(Cc2ccccc2)C1=O)NCC1CCCCC1`, the activation is 2.02% (inactive).
Then `CCc1cc(=O)oc2cc(OCC(=O)N3CCCc4ccccc43)ccc12`, with -2.67% (inactive).
`O=C(CN1C(=O)CC(c2ccccc2)=Nc2ccccc21)NC1CCCCC1`: the activation was 1.38% (inactive).
With `CC12CCCCC1=CC(=O)CC2` (stereo not drawn), the activation is 3.28% (inactive).
`Cc1ccc(S(=O)(=O)N2CC(C)N(S(C)(=O)=O)C2)cc1` (stereo not drawn): the activation is 2.36% (inactive).
Consider `COCC1CCN(C(=O)CCc2nnc(C3(c4ccc(Cl)cc4)CCC3)o2)C1` (stereo not drawn), for which the activation is 0.92% (inactive).
As for `CCC(Cc1ccccc1)NS(=O)(=O)c1ccc2c(c1)NC(=O)CS2` (stereo not drawn), the activation is 4.18% (inactive).
With `CN1CCN(CCCNC(=O)c2ccc(/C=C3\Oc4ccccc4N(Cc4ccc(Cl)cc4)C3=O)cc2)CC1`, the activation is -0.17% (inactive).
With `O=C(NCCCN1CCOCC1)c1ccc2c(c1)N(Cc1cccc(F)c1)C(=O)c1ccccc1S2`, the activation is 0.8% (inactive).
Regarding `CCN1CCN(CCNC(=O)c2ccc(/C=C3/Sc4ccccc4N(Cc4cccc(C)c4)C3=O)cc2)CC1`, the activation was 24.8% (active).
With `CCC1CCCCN1C(=S)Nc1ccc(C(C)=O)cc1` (stereo not drawn), the activation is 1.79% (inactive).
`CCOC(=O)c1cc2c(=O)n3ccccc3nc2n(CC(C)C)c1=NC(=O)c1c(-c2c(F)cccc2Cl)noc1C`: the activation is 1.41% (inactive).
In the case of `CC1(C)CC(N2CCN(C(c3ccccc3)c3ccccc3)CC2)=CC(=[N+]2CCCCC2)C1`, the activation is 0.04% (inactive).
As to `Oc1c(CN2CCOCC2)ccc(CN2CCOCC2)c1O`, the activation is -3.83% (inactive).
Regarding `c1ccc2c(c1)CCc1snnc1-2`, the activation was 2.79% (inactive).
As to `NC1=NOC(=O)C1C1CCCCC1` (stereo not drawn), the activation is 5.24% (inactive).
For the compound `COC(=O)Nc1ccc(S(=O)(=O)N(C)CC(F)(F)C(F)F)cc1`, the activation is 3.58% (inactive).
Then `Brc1ccc(/C=N/N2CCN(C3c4ccccc4-c4ccccc43)CC2)s1`, with -7.03% (inactive).
Next, `CCc1ccc(C(=O)NNC(=O)C2CCN(c3ncnc4sc(C)c(C)c34)CC2)cc1`: -11.5% (inactive); `COc1ccc(C(=O)NCCn2nc(C)cc2C)cc1OC1CCN(C(C)=O)CC1`: 1.62% (inactive).
Turning to `O=c1nc(N2CCOCC2)nc2n1CCO2`, the activation is -0.31% (inactive).
As for `Cc1ccc(S(=O)(=O)/N=C(\CN2CCOCC2)N2CCOCC2)cc1`, the activation was -5.66% (inactive).
`COc1cc2[nH]c(O)c(C=O)c2cc1OC`: the activation is -5.21% (inactive).
Regarding `Cc1ccc(O)c(NC(=S)NC(=O)COc2ccc(Br)cc2)c1`, the activation was 18.1% (active).
For `CCS(=O)(=O)c1ccc(O)c(NC(=O)COc2ccc(Cl)cc2)c1`, the activation was 0.73% (inactive).
Next, `COc1ccc(C(=O)Nc2cc(C)ccc2NC(=O)COc2ccccc2)cc1`: 0.16% (inactive); `Cc1cc(C)n2nc(C(=O)Nc3cccc(S(=O)(=O)N4CCOCC4)c3)nc2n1`: 1.61% (inactive).
As for `COc1ccc([C@H]2CC(=O)C=C(/C=C/c3ccc(Cl)cc3)C2)cc1`, the activation was 3.83% (inactive).
On to `COCc1cc(C)n(CC(=O)NCC2CCCO2)c(=O)c1C#N` (stereo not drawn), for which the activation is -1.81% (inactive).
As to `COc1ccc(CCNC(=O)COC(=O)C2CC2C)cc1` (stereo not drawn), the activation is 3.39% (inactive).
As for `O=C(CCCCCCCC(=O)N1CCCCC1)N1CCCCC1`, the activation was -0.9% (inactive).

For the origin of these results see PubChem BioAssay AID493087 (The Scripps Research Institute Molecular Screening Center, 2011).
